The record followed here is PubChem BioAssay (EPA / NIEHS).

Active and inactive are the calls of the source. Rule for the calls: active = hit-call score of the fitted dose curve at least 0.9, where 1 is the maximum; inactive = score below 0.9.

The test in a line: BSK_3C_SRB: Viability Assessment in the BioMAP Diversity Plus: 3C Assay (AID 2283023).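 Note: fitted both ways against DMSO so a hit may be signal rise or drop.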 The following applies: primary human endothelial cells (HUVEC). An outline of the steps:
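Overt cytotoxicity is gauged in parallel confluent HUVEC cultures by SRB total-protein staining at the time of biomarker measurement, 24 h after dosing. Gain or loss of signal is fitted versus DMSO.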
Regarding `Cc1ccc2nc3sc(=O)sc3nc2c1`, the AC50 is 6.71 µM (active). For `OC(Cc1ccccc1Cl)(Cn1cncn1)C1(Cl)CC1` (stereo not given), the result was inactive. `Cc1ccccc1OP(=O)(Oc1ccccc1)Oc1ccccc1`: the AC50 was 35.8 µM (active). Regarding `O=[N+]([O-])c1cccc2ccccc12`, the result was inactive. Take `Oc1c(Cl)cc(Cl)cc1Cl`: the result was inactive.

Take `CCOC(=O)CCN(SN(C)C(=O)Oc1cccc2c1OC(C)(C)C2)C(C)C`: the outcome was inactive. `OC(Cc1ccccc1Cl)(Cn1[nH]cnc1=S)C1(Cl)CC1` (stereo not given): the AC50 was 32 µM (active). Consider `CCOP(=O)(OCC)SCCSCC`, for which the outcome was inactive. For `N#CCCC(Br)(C#N)CBr` (stereo not given), the concentration at half-maximal activity (AC50) is 5.06 µM (active).

For the compound `Cc1cc(C(C)(C)c2ccc(O)c(C)c2)ccc1O`, the half-maximal activity concentration (AC50) was 17 µM (active). `O=C(O)COc1cc(Cl)c(Cl)cc1Cl`: the result was inactive.

Take `O=[N+]([O-])c1ccc(Nc2ccccc2)cc1`: the result was inactive. For the compound `Cc1ccccc1OP(=O)(Oc1ccccc1C)Oc1ccccc1C`, the AC50 is 6.89 µM (active). On to `CCOC(=O)C(SP(=S)(OC)OC)c1ccccc1` (stereo not given), for which the AC50 is 32.6 µM (active). In the case of `CC(C)(C)c1cc([N+](=O)[O-])cc(C(C)(C)C)c1O`, the AC50 is 0.815 µM (active).

With `CC1(C)[C@H](C(=O)O[C@H](C#N)c2cccc(Oc3ccccc3)c2)[C@@H]1/C=C(\Cl)C(F)(F)F`, the result was inactive. In the case of `c1ccc(-c2cccc(-c3ccccc3)c2)cc1`, the AC50 was 10.7 µM (active). The same measure, in the same setting: then `Cc1ccc(OP(=O)(Oc2ccc(C)cc2C)Oc2ccc(C)cc2C)c(C)c1`, with 12 µM (active). With `CC(C)(C)c1ccccc1O`, the result was inactive. Consider `O=S(=O)(C(Cl)(Cl)Cl)C(Cl)(Cl)Cl`, for which the concentration at half-maximal activity (AC50) is 1.12 µM (active).
